# Bioassay records deposited in PubChem by National Center for Advancing Translational Sciences (NCATS).
# DT40 TDP1 CPT = qHTS for Inhibitors of human tyrosyl-DNA phosphodiesterase 1 (TDP1): qHTS in cells in presence of CPT; chicken DT40 Tdp1-/-;hTDP1 cells + 20 nM CPT, ATP luminescence, 48 h; Potency, µM (highest dose often 46.2 µM), for the others: at the top dose activity change, negative = growth inhibition, actives largely listed as inhibitors; actives 12% (n = 420,000); note: potency is the fitted concentration of half-maximal effect; nearly all actives have a fitted effect of over 55% in size
#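 Chicken DT40 Tdp1-/- cells complemented with human TDP1, 400 cells/well, exposed to compounds plus 20 nM camptothecin for at least 48 h at 37 C; viability read as ATP content by CellTiter-Glo luminescence.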
# DT40 TDP1 no CPT = qHTS for Inhibitors of human tyrosyl-DNA phosphodiesterase 1 (TDP1): qHTS in cells in absence of CPT; DT40 Tdp1-/- hTDP1 cells, no CPT, ATP luminescence, 48 h; Potency, µM (series often up to 46.2 µM), without a hit: at the top dose activity change, negative = growth inhibition, actives largely listed as inhibitors; actives 15% (n = 420,000); AID 686978, 2013; note: potency is the fitted concentration of half-maximal effect; nearly all actives have a fitted effect of over 55% in size
#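 A cellular qHTS used chicken DT40 cells lacking endogenous Tdp1 but carrying stably transfected human TDP1. Compounds were applied without camptothecin, and cell growth kinetics were judged by ATP-dependent luminescence after ≥48 hr.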
# HT1080 IDH1KD tx = qHTS for induction of synthetic lethality in tumor cells producing 2HG: qHTS for the HT-1080-IDH1KD cell line; HT-1080 IDH1 knockdown viability, ATP luminescence, 48 h; actives 2% (n = 360,000); Potency, µM (highest dose often 46.1 µM), inactives show at the top dose activity, negative = toxicity, most hits filed as cytotoxic; AID 686971, 2013;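 note: potency is the fitted concentration of half-maximal effect; 0% = DMSO wells and -100% = cell-free medium wells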
#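 HT-1080-IDH1KD cells (IDH1 knocked down), 750/well in RPMI with 5% FBS, treated with compound 48 h at 37 degrees C. Viability by CellTiter-Glo luminescence, normalised to DMSO and no-cell wells; concentration-response curves classed.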
# ELG1 DNA repair = qHTS screen for small molecules that inhibit ELG1-dependent DNA repair in human embryonic kidney (HEK293T) cells expressing luciferase-tagged ELG1; HEK293T ELG1-luciferase reporter, luminescence, 16 h; DNA damage induced by 5-fluorouridine; Potency, µM (doses to about 46.1 µM), for the others: at the highest dose activity change, negative = inhibition, actives largely listed as inhibitors; actives 2.3% (n = 330,000); note: potency is the fitted concentration of half-maximal effect; nearly all actives have a fitted effect of over 55% in size
#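 Reporter activity after DNA damage by 5-fluorouridine is monitored. Compound-treated cells incubate 16 hr at 37 °C, then ONE-Glo is added for 30 min before luminescence reading.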
# IL-1B inflam inh = qHTS for Inhibitors of Inflammasome Signaling: IL-1-beta AlphaLISA Primary Screen; THP-1 LPS/ATP IL-1B secretion, AlphaLISA, 16 h; active compounds read low; activity change, % at 57.5 µM; actives 4.7% (n = 360,000); in the data active = activity change below about -50%; inconclusive = mostly about -30% to -49%
#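 Secreted IL-1B measured by AlphaLISA bead assay after 16 h compound exposure of THP-1 cells; compounds (final up to 57.5 uM) added 1 h before LPS (250 ng/mL) and ATP (1.25 mM) stimulation; lower signal means less secretion.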
# HT1080-NT tox = qHTS for induction of synthetic lethality in tumor cells producing 2HG: qHTS for the HT-1080-NT fibrosarcoma cell line. HT-1080-NT fibrosarcoma viability, CellTiter-Glo ATP luminescence, 48 h. Potency, µM (highest dose often 46.1 µM), for inactives: at the highest dose activity, negative = less viability, actives largely listed as cytotoxic. actives 1.6% (n = 360,000). AID 686970, 2013;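 note: NT is the 2HG producing partner of a matched IDH1 knockdown line; potency is the fitted concentration of half-maximal effect; 0% = DMSO-treated cells and -100% = media-only wells without cells; nearly all actives have a fitted effect of over 55% in size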
#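 Viability by CellTiter-Glo luminescence after 48 h compound exposure at 37C of HT-1080-NT cells (750/well, RPMI, 5% FBS). % activity scaled between DMSO wells and medium-only wells, then curve-fitted and categorized by curve class.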
# * marks the source's active call; other numbers are inactive results; i = inactive; ? = inconclusive; . = no result shown; [ ] = dose if it differs, or a comment. In the library only some 19% were active in any assay of this set; here they are far more common. Unless noted, calls come from the whole dose curve; as a rule, active = well fitted curve in the direction sought with a large enough effect; inconclusive = small, poorly fitted or top-dose-only effect, or another doubt; inactive = no such curve, though single readings can be large; an effect the other way counts as inactive or inconclusive. Unless noted, % is set by controls: 0 for no effect and ±100 for the full control effect.
SMILES,DT40 TDP1 CPT,DT40 TDP1 no CPT,HT1080 IDH1KD tx,ELG1 DNA repair,IL-1B inflam inh,HT1080-NT tox
CC1=C(C(=O)Nc2ccc(C(=O)NCCCN3CCCCC3C)cc2)SCCO1 (centres undefined),-20.3%,3.2%,-16.0%,.,?,-3.8%
Cc1ccc(-n2ncc3c2CC(C)(C)CC3NC(=O)CCc2ccc(=O)[nH]n2)cc1 (centres undefined),0.9%,25.3%,3.0%,-1.2%,-3.0,8.0%
CCCCCCNC(=O)OC12CN(C(=O)OC(C)C)N(C(=O)OC(C)C)CC1(O)CN(S(=O)(=O)c1ccc(C)cc1)C2 (centres undefined),?,20.6µM*,?,.,-25.6,-28.1%
CN(C)c1ccc(-c2ccc3ncnc(N(C)Cc4ccco4)c3c2)cc1,4.11µM*,2.59µM*,.,.,.,.
COCCOC(=O)C1=C(C)NC(=O)NC1c1c(F)cccc1Cl (centres undefined),-0.6%,1.5%,8.0%,0.0%,4.8,8.9%
COc1cc(CNC(=O)Nc2nc(C(N)CCc3ccccc3)cs2)cc(OC)c1OC (centres undefined),?,?,?,.,-54.0*,?
CC(C)[C@@H]1CC[C@@H](C)C[C@H]1OC(=O)c1ccccc1O,7.3%,-1.5%,.,.,.,.
Cc1ccc(-c2csc3nc(SCC(=O)N(C)C)n(Cc4ccccc4)c(=O)c23)cc1,11.6µM*,13µM*,-29.1%,20.6µM*,-21.7,-22.5%
O=C(N/N=C/c1cccnc1)c1cc(-c2ccccc2Cl)nc2ccccc12,?,4.61µM*,5.4%,-8.5%,i,-4.9%
CC1=C(C(=O)OC2CCCCCCC2)C(c2ccc(O)cc2)NC(=O)N1 (centres undefined),?,?,5.3%[9.24 µM],-10.0%,-54.6*,?
Brc1ccccc1OCCOc1cccc2cccnc12,-1.1%,-5.9%,-27.0%,?,-13.8,-16.0%
CCOC(=O)c1ccc(NS(=O)(=O)c2cc(-c3onc(C)c3C)ccc2C)cc1,-22.6%,?,.,.,.,.
CCOC(=O)c1cnc(-n2nc(C)cc2C)nc1Nc1cccc(C(=O)O)c1,-9.7%,-22.0%,-0.1%,?,15.0,0.1%
O=C(COc1ccccc1C(=O)N/N=C\c1ccc(O)c(O)c1)N/N=C/c1ccc(O)c(O)c1,16.4µM*,?,-23.6%,-0.1%,6.1,-1.7%
Cc1cc(C)nc(N/N=C/c2ccccc2OCc2ccc(Cl)cc2)n1,16.4µM*,?,?,?,10.3,-22.2%
CC(C)C[C@@H](CO)N(Cc1ccccc1)S(=O)(=O)N(Cc1ccccc1)[C@H](CO)CC(C)C,13µM*,13µM*,?,?,-78.5*,?
O=C1N=C(N2CCN(c3ccccc3)CC2)S/C1=C\c1ccco1,-23.1%,-14.4%,-1.6%,?,-26.8,-4.7%
O=c1c2c(n3cnnc3n1C1CCCCC1)-c1ccccc1CC21CCCCC1,20.6µM*,25.9µM*,26.3%,-1.4%,16.4,-0.9%
COc1cccc(C(=O)COc2ccc(NC(=O)c3ccccc3)cc2)c1,?,?,-6.0%,-16.1%,-10.2,-6.2%
COc1ccccc1Cc1c(-c2ccc(F)cc2)nc2c(C)cc(Br)cn12,?,?,?,.,1.4,?
Cc1ccc(C)n1-c1ccc(NC(=O)c2ccccc2)cc1,?,?,-20.3%,?,-53.0*,-5.9%
Cc1ccc(S(=O)(=O)N2C[C@H]3[C@H]4C(=O)N(C)C(=O)[C@H]4CC(=O)[C@H]3[C@@H]2c2ccccc2Cl)cc1,-0.9%,-20.2%,4.7%,.,6.7,12.8%
CC1CCc2nc(/C(C#N)=C/c3cccnc3)sc2C1 (centres undefined),20.6µM*,?,?,?,-22.2,-3.8%
O=C(Cn1c(-c2ccccc2)c[n+]2ccsc12)c1ccccc1,20.6µM*,?,-10.1%,?,46.1,-7.8%
CCOc1ccc(NC(=O)CCn2nc(C)c(S(=O)(=O)N3CCCCC3)c2C)cc1,?,?,11.5%,1.0%,27.3,6.7%
SMILES,DT40 TDP1 CPT,DT40 TDP1 no CPT,HT1080 IDH1KD tx,ELG1 DNA repair,IL-1B inflam inh,HT1080-NT tox
CCc1ccccc1NC(=O)CN(c1ccccc1)S(=O)(=O)c1ccsc1C(=O)OC,16.4µM*,18.4µM*,.,.,.,.
N#C/C(=C/c1cccnc1)c1ccccc1,4.5%,-10.0%,13.1%,-0.3%,-13.3,16.2%
CN(Cc1ccc(Cl)cc1)C(=O)COC(=O)CSc1ccc([N+](=O)[O-])cc1,4.8%,-12.0%,-0.7%,7.3%,2.0,-7.3%
COc1ccccc1Nc1nc(N)nc(CN2CCCCC2)n1,1.2%,-6.5%,15.8%,?,11.2,6.6%
O=c1[nH]cnc2scc(-c3ccc(-c4ccccc4)cc3)c12,-22.6%,?,6.3%,?,-68.2*,-1.4%
O=C(Nc1ccc(-c2csnn2)cc1)C(Cl)(Cl)Cl,16.4µM*,7.31µM*,-6.7%,1.1%,?,-28.2%
Fc1ccc(NC(=S)Nc2ccc(Cl)cc2Cl)cc1,?,25.9µM*,-2.0%,?,-87.1*,-1.2%
Cc1ccccc1-c1cc(C(=O)N/N=C/c2cccnc2)c2ccccc2n1,?,?,-29.0%,-10.9%,25.4,-23.3%
COc1ccc(/C=C/CN2CCC(Oc3ccc(C(=O)N4CCCCC4)cc3)CC2)cc1,?,14.6µM*,-5.2%,-11.4%,i,1.1%
COCCN1CCN(C(=O)c2cnn(-c3nccc(-c4cc5ccccc5o4)n3)c2C2CC2)CC1,-2.3%[9.04 µM],-24.8%,.,.,.,.
COc1ccccc1CCn1c(N)cc(=O)[nH]c1=O,-8.9%,4.5%,-9.4%,5.8%,0.0,0.5%
CN(C)/C=C/C(=O)c1ccc(-c2ccc(Cl)cc2Cl)o1,1.7%,-12.7%,7.6%,?,?,0.4%
COc1ncc2nc(-c3ccccc3)c(=O)n(C[C@H]3CCCO3)c2n1,15.7%,-19.1%,.,.,.,.
O=C(Nc1ccccc1F)Nc1ccccc1F,?,-20.8%,7.0%,?,4.3,1.9%
Cc1cc(C)cc(OCC(=O)N2N=C(c3cccnc3)CC2(O)C(F)(F)F)c1 (centres undefined),?,?,-21.6%,?,12.4,-13.5%
Cc1ccc(CNc2ncnc3sc(C(=O)N4CCCC(C(N)=O)C4)c(C)c23)o1 (centres undefined),-11.7%[9.04 µM],-20.8%,.,.,.,.
